tim23-1 inh: inhibits growth of tim23-1 mutant yeast; S. cerevisiae tim23-1 growth, BacTiter-Glo luminescence, 24 h; inhibition, % at 20 µM; actives 1.3% (n = 330,000);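 active = growth inhibition of the mutant yeast at or above 50%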;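 also: temperature-sensitive mutant grown at 25 °C; plate controls were DMSO-treated mutant yeast for no effect and medium wells lacking yeast for full effect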
NLRP3 yeast inh: NALP3 inhibition in yeast; Yeast reconstituted NLRP3/ASC/caspase-1, beta-gal luminescence, 24 h; inhibition, % at 10 µM; actives 0.39% (n = 330,000); AID 2825;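 active = inhibition of 50% or more; inactive = inhibition below 50%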;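 also: plate controls were induced DMSO wells for no effect and uninduced yeast grown without galactose for full effect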
tim10-1 inh: tim10-1 yeast growth inhibition | S. cerevisiae tim10-1 ts strain growth, BacTiter-Glo, 24 h | inhibition, % at 20 µM | actives 2.2% (n = 330,000);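 active = inhibition of at least 40%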;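 also: mutant grown at 25 °C; 0% = DMSO wells with yeast and 100% = wells holding no yeast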
PfHsp90 set2: growth inhibition of yeast expressing Plasmodium Hsp90 | S. cerevisiae expressing PfHsp90, BacTiter-Glo ATP, 48 h; yeast lacking PDR1 and PDR3 efflux regulators | inhibition, % at 9.4 µM | actives 0.32% (n = 310,000) | AID 504621;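 active = every replicate shows inhibition above about 80%, whatever the replicate mean, limit read from the data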;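 also: 0% = DMSO neutral controls and 100% = 20 µM radicicol positive controls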
TIM10 inh: TIM10 yeast growth inhibition; S. cerevisiae TIM10 strain growth, BacTiter-Glo luminescence, 24 h; inhibition, % at 10 µM; actives 1.4% (n = 330,000);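 active = inhibition of 40% or more at the single tested concentration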;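 also: wild-type TIM10 isogenic control strain grown at permissive 25 °C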
SKKanGAS inh: blocks kanamycin growth of S. pyogenes SKKanGAS strain. actives 1.3% (n = 300,000). inhibition, % at 7.5 µM. AID 1662. BacTiter-Glo, 6 h;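 active = mean replicate score, as percent of positive control median, at least 50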;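 also: strain carries kanamycin resistance gene driven by streptokinase promoter and grows in 40 µg/ml kanamycin; loss of luminescence reflects streptokinase promoter inhibition or plain growth inhibition; 0% = median of DMSO wells and 100% = positive control at its reference dose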
tim10-1 confirm: tim10-1 yeast growth inhibition, confirmed; inhibition, % at 20 µM; shares compounds with tim10-1 inh; S. cerevisiae tim10-1 ts strain growth, BacTiter-Glo, 24 h; actives 56% (n = 7,400);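 active = inhibition of yeast growth at or above a set limit in either of two repeat tests at 20 µM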;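 also: tim10-1 mutant grown at permissive 25 °C to find synthetic lethal compounds; 0% = DMSO yeast wells and 100% = medium wells without yeast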
* hit, by the source's call; nt = not tested or not shown. Only some compounds are listed: those with a hit (about 4.5% of all), similar ones and a draw of the others.

SMILES	tim23-1 inh	NLRP3 yeast inh	tim10-1 inh	PfHsp90 set2	TIM10 inh	SKKanGAS inh	tim10-1 confirm
O=C(/C=C/c1c(Cl)nc2ccccn12)N1CCN(c2ccccc2F)CC1	41	27	46*	10	32	32	36*
CCOC(=O)CCCCCC(=O)Nc1ccc2c(c1)CC(=O)N([C@@H](C)CO)C[C@@H](C)[C@@H](CN(C)C(=O)Nc1ccc(C(F)(F)F)cc1)O2	5	12	10	-9	-2	nt	nt
Cc1sc(NC(=O)C2C3CCC(O3)C2C(=O)O)nc1-c1ccc(CC(C)C)cc1 (centres undefined)	27	16	41*	-9	19	15	13
Cc1ccc2c(c1)N(CC(=O)NCCCN1CCOCC1)C(=O)C(C(C)C)O2 (centres undefined)	14	0	7	11	6	31	nt
COc1ccc(CN(C(=O)CN2C(=O)C(C)Oc3ccccc32)C2CCCC2)c(OC)c1 (centres undefined)	44	15	41*	-11	31	0	29
Cc1cc(S(=O)(=O)N2CCOCC2)ccc1OCC(=O)NCC1CCCO1 (centres undefined)	-8	1	-9	17	-7	5	nt
COC(=O)c1ccc(COC(=O)C2CCN(S(=O)(=O)c3ccc(C)c(C)c3)CC2)o1	26	22	38	12	20	-2	nt
O=C(NCCN1C(=O)S/C(=C/c2cccnc2)C1=O)c1cccs1	43	11	44*	12	29	nt	26
CCCC1CCC(C(=O)Nn2c(C)nc3ccccc3c2=O)CC1 (centres undefined)	29	14	47*	39	9	8	-8
Cc1[nH]n(-c2ccccc2)c(=O)c1C(c1cccc([N+](=O)[O-])c1O)c1c(C)[nH]n(-c2ccccc2)c1=O	33	17	42*	4	7	19	23
O=C(NC1CCCCC1)C(c1cccs1)N(Cc1cccs1)C(=O)c1cccs1 (centres undefined)	25	-11	45*	-10	27	1	26*
Cc1ccc2c(CN3CCN(S(=O)(=O)/C=C/c4ccccc4)CC3)cc(=O)oc2c1	47	6	40*	-16	36	32	36*
Cc1c(N2C(=O)/C(=C/c3ccccc3)SC2=S)c(=O)n(-c2ccccc2)n1C	10	13	28	-9	7	3	nt
CC(/C=N/n1c(-c2cc(C)[nH]n2)n[nH]c1=S)=C\c1ccccc1	31	4	39	15	8	11	nt
COc1ccccc1/C=C/C(=O)NCc1cccnc1	9	3	1	1	-4	2	nt
Cn1c2ccccc2c(=O)c2ccc(C#CC3(N)CCCCC3)cc21	33	10	45*	6	27	-1	36*
O=C(NC(=S)Nc1ccccc1N1CCCCC1)c1ccc(-c2cccc([N+](=O)[O-])c2)o1	17	2	41*	-17	16	9	6
CCCOc1ccc(C(=O)NNC(=S)NC(=O)c2cc(-c3ccccc3)nc3ccccc23)cc1	10	37	45*	-32	33	14	38*
COc1cc(C(=O)NC(=S)Nc2ccc(Cc3ccncc3)cc2)cc(OC)c1OC	40	9	47*	-5	14	51*	35*
O=C(CN1C(=O)NC2(CCCCC2)C1=O)NCCc1ccc(Cl)cc1Cl	-3	19	-1	nt	-9	nt	nt
Cc1cc(N2CCOCC2)n2ncc(-c3ccccc3Cl)c2n1	nt	nt	nt	18	nt	10	nt
COc1ccc(C(C)=O)c(Oc2cc(NN3CCCCC3)c([N+](=O)[O-])cc2[N+](=O)[O-])c1	13	-16	12	26	6	6	nt
COc1cc2c(cc1OC)CN(C(=O)c1ccc(-c3ccccc3)cc1)CC2	44	11	49*	-2	24	20	38*
Cc1nn(C(C)(C)C)c(C)c1/C=N/OC(=O)Nc1ccc(Cl)cc1	43	35	42*	8	26	-4	30
O=C(Nc1nc(-c2cc(F)ccc2F)cs1)C1=NN(c2ccccc2)C(=O)CC1	17	14	45*	-32	38	9	26
Cc1[nH]n(C(N)=S)c(=O)c1C(c1ccccc1)C(C#N)C#N (centres undefined)	29	27	40	2	5	-5	nt
COc1ccccc1CC(=O)Nc1ccc(S(=O)(=O)N2CCOCC2)cc1	19	32	25	-10	-2	3	nt
CCNc1nc(Oc2ccc(Cl)cc2Cl)cc(C(F)(F)F)n1	-2	-5	28	nt	-6	12	nt
CC1CCCCC1NC(=O)C(C)N1C(=O)c2ccccc2C1=O (centres undefined)	14	13	13	-2	7	nt	nt
O=C(c1cn(-c2ccccc2)nc1-c1ccncc1)n1nnc2ccccc21	40	-3	53*	-15	27	-1	39*

Screens deposited in PubChem by several laboratories.
